# Results reported in PubChem BioAssay AID1159580 (chemical genetic matrix, 2015).
# “And” between values parts separate entries of the source, which are not always exact repeats. Identical values can stand only once. Hit rate of the full screen: of about 5,500 compounds, about 2,000 (36%) were called active. Not shown: some 18% with an inconclusive outcome. The list shows a part of the results. A number with no mark means an inactive call. No stated cut-off is given here; in the data, active means normalized growth mostly below about 0.91 (no sharp cut-off); inconclusive means no clear call, values can overlap the other calls; inactive means mostly above about 0.92.
# Assay: chemical genetic growth profiling, strain panel (AID 1159580);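 further: tested at 20 µM; growth read once vehicle control cultures reached saturation at 30 °C; 1 = growth at the plate median or of vehicle wells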
# Details: growth OD
structure (smiles),measurement,setting,value
CC(C(=O)O)c1cccc(Oc2ccccc2)c1 (configuration not stated),normalized growth,"S. cerevisiae deletion strains, locus YAL013W, strain DEP1, stronger effect = lower value",0.963
same,normalized growth,"S. cerevisiae deletion strains, locus YBR021W, strain FUR4, stronger effect = lower value",0.983
same,normalized growth,"S. cerevisiae deletion strains, locus YBR229C, strain ROT2, stronger effect = lower value",0.94
same,normalized growth,"S. cerevisiae deletion strains, locus YCL029C, strain bik1, stronger effect = lower value",0.98
same,normalized growth,"S. cerevisiae deletion strains, locus YDL035C, strain GPR1, stronger effect = lower value",0.983
same,normalized growth,"S. cerevisiae deletion strains, locus YDL074C, strain BRE1, stronger effect = lower value",0.997
same,normalized growth,"S. cerevisiae deletion strains, locus YDL101C, strain DUN1, stronger effect = lower value",0.96
same,normalized growth,"S. cerevisiae deletion strains, locus YDL134C, strain PPH21, stronger effect = lower value",0.976
same,normalized growth,"S. cerevisiae deletion strains, locus YDL185W, strain tfp1, stronger effect = lower value",0.948
same,normalized growth,"S. cerevisiae deletion strains, locus YDL192W, strain arf1, stronger effect = lower value",0.973
same,normalized growth,"S. cerevisiae deletion strains, locus YDR101C, strain arx1, stronger effect = lower value",0.984
same,normalized growth,"S. cerevisiae deletion strains, locus YDR150W, strain NUM1, stronger effect = lower value",0.947
same,normalized growth,"S. cerevisiae deletion strains, locus YDR162C, strain NBP2, stronger effect = lower value",0.969
same,normalized growth,"S. cerevisiae deletion strains, locus YDR318W, strain mcm21, stronger effect = lower value",0.988
same,normalized growth,"S. cerevisiae deletion strains, locus YDR388W, stronger effect = lower value",0.978
same,normalized growth,"S. cerevisiae deletion strains, locus YDR502C, strain sam2, stronger effect = lower value",0.981
same,normalized growth,"S. cerevisiae deletion strains, locus YEL061C, strain CIN8, stronger effect = lower value",0.973
same,normalized growth,"S. cerevisiae deletion strains, locus YER110C, stronger effect = lower value",0.967
same,normalized growth,"S. cerevisiae deletion strains, locus YER155C, strain BEM2, stronger effect = lower value",0.958
same,normalized growth,"S. cerevisiae deletion strains, locus YER167W, strain BCK2, stronger effect = lower value",0.988
same,normalized growth,"S. cerevisiae deletion strains, locus YGL078C, strain dbp3, stronger effect = lower value",0.959
same,normalized growth,"S. cerevisiae deletion strains, locus YGL086W, strain mad1, stronger effect = lower value",0.98
same,normalized growth,"S. cerevisiae deletion strains, locus YGL248W, strain PDE1, stronger effect = lower value",0.974
same,normalized growth,"S. cerevisiae deletion strains, locus YGR078C, strain PAC10, stronger effect = lower value",0.999
same,normalized growth,"S. cerevisiae deletion strains, locus YGR135W, strain pre9, stronger effect = lower value",0.985
same,normalized growth,"S. cerevisiae deletion strains, locus YGR229C, strain SMI1, stronger effect = lower value",0.974
same,normalized growth,"S. cerevisiae deletion strains, locus YGR252W, strain gcn5, stronger effect = lower value",0.957
same,normalized growth,"S. cerevisiae deletion strains, locus YHR030C, strain SLT2, stronger effect = lower value",0.978 and 0.9
same,normalized growth,"S. cerevisiae deletion strains, locus YHR079C, strain IRE1 (second series), stronger effect = lower value",0.972
same,normalized growth,"S. cerevisiae deletion strains, locus YHR079C, strain IRE1, stronger effect = lower value",0.892
same,normalized growth,"S. cerevisiae deletion strains, locus YHR094C, strain hxt1, stronger effect = lower value",0.965
same,normalized growth,"S. cerevisiae deletion strains, locus YHR129C, strain ARP1, stronger effect = lower value",0.983
same,normalized growth,"S. cerevisiae deletion strains, locus YHR200W, strain rpn10, stronger effect = lower value",0.98
same,normalized growth,"S. cerevisiae deletion strains, locus YIL066C, strain RNR3, stronger effect = lower value",0.964
same,normalized growth,"S. cerevisiae deletion strains, locus YIL073C, strain SPO22, stronger effect = lower value",0.965
same,normalized growth,"S. cerevisiae deletion strains, locus YIL125W, strain kgd1, stronger effect = lower value",0.944
same,normalized growth,"S. cerevisiae deletion strains, locus YIR030C, strain dcg1, stronger effect = lower value",0.962
same,normalized growth,"S. cerevisiae deletion strains, locus YJL095W, strain BCK1, stronger effect = lower value",1.05 and 0.905
same,normalized growth,"S. cerevisiae deletion strains, locus YJL134W, strain LCB3, stronger effect = lower value",0.962
same,normalized growth,"S. cerevisiae deletion strains, locus YJL168C, strain set2, stronger effect = lower value",0.967
same,normalized growth,"S. cerevisiae deletion strains, locus YJL187C, strain SWE1 (second series), stronger effect = lower value",0.983
same,normalized growth,"S. cerevisiae deletion strains, locus YJR043C, strain POL32, stronger effect = lower value",1
same,normalized growth,"S. cerevisiae deletion strains, locus YJR066W, strain TOR1, stronger effect = lower value",0.856
same,normalized growth,"S. cerevisiae deletion strains, locus YJR075W, strain HOC1, stronger effect = lower value",0.998
same,normalized growth,"S. cerevisiae deletion strains, locus YKL009W, strain mrt4, stronger effect = lower value",0.879
same,normalized growth,"S. cerevisiae deletion strains, locus YKL068W, stronger effect = lower value",0.937 (active)
same,normalized growth,"S. cerevisiae deletion strains, locus YKL085W, strain MDH1 (second series), stronger effect = lower value",0.919 (active)
same,normalized growth,"S. cerevisiae deletion strains, locus YKL085W, strain MDH1, stronger effect = lower value",0.919 (active)
same,normalized growth,"S. cerevisiae deletion strains, locus YKL190W, strain CNB1, stronger effect = lower value",0.979
same,normalized growth,"S. cerevisiae deletion strains, locus YKR001C, strain vps1, stronger effect = lower value",0.947
same,normalized growth,"S. cerevisiae deletion strains, locus YLR039C, strain RIC1, stronger effect = lower value",0.842
same,normalized growth,"S. cerevisiae deletion strains, locus YLR058C, strain SHM2, stronger effect = lower value",0.957
same,normalized growth,"S. cerevisiae deletion strains, locus YLR102C, strain apc9, stronger effect = lower value",0.97
same,normalized growth,"S. cerevisiae deletion strains, locus YLR113W, strain HOG1, stronger effect = lower value",0.828 (active)
same,normalized growth,"S. cerevisiae deletion strains, locus YLR262C, strain YPT6, stronger effect = lower value",0.859
same,normalized growth,"S. cerevisiae deletion strains, locus YLR268W, strain sec22, stronger effect = lower value",1.04
same,normalized growth,"S. cerevisiae deletion strains, locus YLR330W, strain CHS5, stronger effect = lower value",0.956
same,normalized growth,"S. cerevisiae deletion strains, locus YLR342W, strain FKS1 (second series), stronger effect = lower value",0.999
same,normalized growth,"S. cerevisiae deletion strains, locus YLR371W, strain rom2, stronger effect = lower value",0.962
same,normalized growth,"S. cerevisiae deletion strains, locus YLR418C, strain cdc73, stronger effect = lower value",0.99
same,normalized growth,"S. cerevisiae deletion strains, locus YML016C, strain PPZ1, stronger effect = lower value",0.97
same,normalized growth,"S. cerevisiae deletion strains, locus YML032C, strain rad52, stronger effect = lower value",0.987
same,normalized growth,"S. cerevisiae deletion strains, locus YML124C, strain tub3, stronger effect = lower value",0.968
same,normalized growth,"S. cerevisiae deletion strains, locus YMR078C, strain ctf18, stronger effect = lower value",0.953
same,normalized growth,"S. cerevisiae deletion strains, locus YMR223W, strain ubp8, stronger effect = lower value",0.968
same,normalized growth,"S. cerevisiae deletion strains, locus YMR263W, strain SAP30, stronger effect = lower value",0.982
same,normalized growth,"S. cerevisiae deletion strains, locus YMR307W, strain GAS1, stronger effect = lower value",0.953
same,normalized growth,"S. cerevisiae deletion strains, locus YNL067W, strain RPL9B, stronger effect = lower value",1
same,normalized growth,"S. cerevisiae deletion strains, locus YNL128W, strain TEP1, stronger effect = lower value",0.966
same,normalized growth,"S. cerevisiae deletion strains, locus YNL153C, strain GIM3, stronger effect = lower value",0.997
same,normalized growth,"S. cerevisiae deletion strains, locus YNL183C, strain NPR1, stronger effect = lower value",0.864
same,normalized growth,"S. cerevisiae deletion strains, locus YNL233W, strain BNI4, stronger effect = lower value",1
same,normalized growth,"S. cerevisiae deletion strains, locus YNL250W, strain rad50, stronger effect = lower value",0.941
same,normalized growth,"S. cerevisiae deletion strains, locus YNL271C, strain bni1, stronger effect = lower value",0.951
same,normalized growth,"S. cerevisiae deletion strains, locus YNL298W, strain CLA4, stronger effect = lower value",0.929
same,normalized growth,"S. cerevisiae deletion strains, locus YNL307C, strain MCK1, stronger effect = lower value",0.979
same,normalized growth,"S. cerevisiae deletion strains, locus YNL322C, strain KRE1, stronger effect = lower value",0.969
same,normalized growth,"S. cerevisiae deletion strains, locus YNR052C, strain pop2, stronger effect = lower value",0.98
same,normalized growth,"S. cerevisiae deletion strains, locus YOL006C, strain TOP1, stronger effect = lower value",1
same,normalized growth,"S. cerevisiae deletion strains, locus YOL012C, strain htz1",1.04
same,normalized growth,"S. cerevisiae deletion strains, locus YOL147C, strain pex11, stronger effect = lower value",0.975
same,normalized growth,"S. cerevisiae deletion strains, locus YOR061W, strain CKA2, stronger effect = lower value",0.964
same,normalized growth,"S. cerevisiae deletion strains, locus YOR069W, strain VPS5, stronger effect = lower value",0.966
same,normalized growth,"S. cerevisiae deletion strains, locus YOR136W, strain idh2, stronger effect = lower value",0.977
same,normalized growth,"S. cerevisiae deletion strains, locus YOR144C, strain elg1, stronger effect = lower value",0.972
same,normalized growth,"S. cerevisiae deletion strains, locus YOR184W, strain ser1, stronger effect = lower value",0.98
same,normalized growth,"S. cerevisiae deletion strains, locus YOR231W, strain MKK1, stronger effect = lower value",0.894
same,normalized growth,"S. cerevisiae deletion strains, locus YOR316C, strain cot1, stronger effect = lower value",0.962
same,normalized growth,"S. cerevisiae deletion strains, locus YPL055C, strain LGE1, stronger effect = lower value",0.964
same,normalized growth,"S. cerevisiae deletion strains, locus YPL241C, strain CIN2, stronger effect = lower value",0.976
same,normalized growth,"S. cerevisiae deletion strains, locus YPL256C, strain CLN2, stronger effect = lower value",0.851
same,normalized growth,"S. cerevisiae deletion strains, locus YPR119W, strain clb2, stronger effect = lower value",0.958
same,normalized growth,"S. cerevisiae deletion strains, locus YPR141C, strain kar3, stronger effect = lower value",0.921
same,normalized growth,"S. cerevisiae deletion strains, locus YPR163C, strain tif3, stronger effect = lower value",0.986
same,normalized growth,"S. cerevisiae deletion strains, locus YPR167C, strain met16, stronger effect = lower value",0.975
same,normalized growth,"S. cerevisiae deletion strains, strain wtn01, stronger effect = lower value",0.983
same,normalized growth,"S. cerevisiae strains, strain wild type, stronger effect = lower value",0.973
